Tests used:
Experiment in all cases: thermal shift delta Tm vs DMSO control; higher = stronger stabilization (binding)
Details in all cases: 12.5 µM; protein concentration 2 µM
LOC_OS01G01410-cb001 = tested on: LOC_OS01G01410-cb001
Method in brief: (§1)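 Compounds dissolved in DMSO were added to purified rice kinase domain constructs, which had been expressed in E. coli, for differential scanning fluorimetry. Each well held 19.5 μl of 2 μM kinase in 100 mM potassium phosphate pH 7.5, 150 mM NaCl, 10% glycerol and 5 × SYPRO Orange. Fluorescence was followed from 25°C to 95°C at a rate of 0.05°C/s. Shifts in Boltzmann-fitted melting temperature are triplicate means relative to DMSO-only protein.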

LOC_OS01G02750-cb003 = tested on: LOC_OS01G02750-cb003
Method in brief: as §1

LOC_OS01G10900-cb004 = tested on: LOC_OS01G10900-cb004
Method in brief: as §1

LOC_OS01G13800-cb001 = tested on: LOC_OS01G13800-cb001
Method in brief: as §1

LOC_OS01G14860-cb001 = tested on: LOC_OS01G14860-cb001
Method in brief: as §1

LOC_OS01G21960-cb002 = tested on: LOC_OS01G21960-cb002
Method in brief: as §1

LOC_OS01G39600-cb002 = tested on: LOC_OS01G39600-cb002
Method in brief: as §1

LOC_OS01G48390-cb002 = tested on: LOC_OS01G48390-cb002
Method in brief: as §1

LOC_OS01G51400-cb002 = tested on: LOC_OS01G51400-cb002
Method in brief: as §1

LOC_OS01G52050-cb004 = tested on: T1, LOC_OS01G52050-cb004
T1 sequence (whole entry): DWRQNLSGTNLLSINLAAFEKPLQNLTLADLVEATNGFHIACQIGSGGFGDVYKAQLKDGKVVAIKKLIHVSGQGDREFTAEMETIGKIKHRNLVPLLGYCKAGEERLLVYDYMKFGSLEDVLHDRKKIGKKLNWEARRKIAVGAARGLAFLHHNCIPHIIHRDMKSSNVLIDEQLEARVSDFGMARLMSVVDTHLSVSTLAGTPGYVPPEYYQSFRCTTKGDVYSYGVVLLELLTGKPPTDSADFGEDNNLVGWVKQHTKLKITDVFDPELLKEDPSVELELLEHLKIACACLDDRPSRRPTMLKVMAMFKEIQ
Method in brief: as §1

LOC_OS01G57100-cb003 = tested on: LOC_OS01G57100-cb003
Method in brief: as §1

LOC_OS01G60330-cb001 = tested on: LOC_OS01G60330-cb001
Method in brief: as §1

LOC_OS01G60700-cb002 = tested on: LOC_OS01G60700-cb002
Method in brief: as §1

LOC_OS01G63280-cb003 = tested on: LOC_OS01G63280-cb003
Method in brief: as §1

LOC_OS01G67340-cb003 = tested on: LOC_OS01G67340-cb003
Method in brief: as §1

LOC_OS01G70970-cb002 = tested on: LOC_OS01G70970-cb002
Method in brief: as §1

LOC_OS02G07810-cb001 = tested on: LOC_OS02G07810-cb001
Method in brief: as §1

LOC_OS02G08530-cb003 = tested on: LOC_OS02G08530-cb003
Method in brief: as §1

LOC_OS02G14120-cb001 = tested on: LOC_OS02G14120-cb001
Method in brief: as §1

LOC_OS02G17970-cb001 = tested on: LOC_OS02G17970-cb001
Method in brief: as §1

Structure (SMILES)	thermal shift delta Tm (LOC_OS01G01410-cb001) [°C]	thermal shift delta Tm (LOC_OS01G02750-cb003) [°C]	thermal shift delta Tm (LOC_OS01G10900-cb004) [°C]	thermal shift delta Tm (LOC_OS01G13800-cb001) [°C]	thermal shift delta Tm (LOC_OS01G14860-cb001) [°C]	thermal shift delta Tm (LOC_OS01G21960-cb002) [°C]	thermal shift delta Tm (LOC_OS01G39600-cb002) [°C]	thermal shift delta Tm (LOC_OS01G48390-cb002) [°C]	thermal shift delta Tm (LOC_OS01G51400-cb002) [°C]	thermal shift delta Tm (LOC_OS01G52050-cb004) [°C]	thermal shift delta Tm (LOC_OS01G57100-cb003) [°C]	thermal shift delta Tm (LOC_OS01G60330-cb001) [°C]	thermal shift delta Tm (LOC_OS01G60700-cb002) [°C]	thermal shift delta Tm (LOC_OS01G63280-cb003) [°C]	thermal shift delta Tm (LOC_OS01G67340-cb003) [°C]	thermal shift delta Tm (LOC_OS01G70970-cb002) [°C]	thermal shift delta Tm (LOC_OS02G07810-cb001) [°C]	thermal shift delta Tm (LOC_OS02G08530-cb003) [°C]	thermal shift delta Tm (LOC_OS02G14120-cb001) [°C]	thermal shift delta Tm (LOC_OS02G17970-cb001) [°C]
CN1CCN(c2ccc(-c3ccncc3-c3cc(F)c(O)c(F)c3)cc2)CC1	0.42	0.81	-0.45	0.02	0.46	0.1	-0.43	-0.15	0.11	0.14	0.87	1.02	0.66	0.31	0.24	0.16	0.06	0.29	1.22	0.89
Cc1nc2ccc(-n3ncc(C(=O)c4cc5ccccc5[nH]4)c3N)cc2[nH]1	0.79	1.12	0.9	0	0.41	-0.17	0.82	1.08	0.05	1.9	-0.72	2.34	-0.42	1.52	2.11	0.1	0.91	1.17	0.03	1.37
Nc1nc(Nc2ccc(S(N)(=O)=O)cc2)nn1C(=O)c1c(F)cccc1F	4.86	1.06	0.71	0.59	5.95	1.73	4.79	5.9	0.49	5.43	1.36	7.23	0.65	3.58	3.74	3.11	1.06	1.98	8.28	0.44
O=C1NCCc2[nH]c(-c3ccncc3)cc21	0.69	-0.36	0.12	0.78	5.61	2.12	-0.24	0.48	0.19	1.31	1.88	1.38	0.92	0.5	1.42	0.32	0.78	2.64	1.75	0.79
CCn1c(=O)c(-c2ccc(-c3cncs3)cc2Cl)cc2cnc(Nc3ccc(N4CCN(C)CC4)cc3)nc21	0.16	-0.15	0.42	0.34	0.12	0.22	-0.49	-0.5	0.02	-0.32	1.89	1.07	0.86	0.25	1.37	0.17	0.59	0.55	-0.39	0.23
CCNC(=O)C#Cc1ccc2c(C(=Nc3ccc(CN(C)C)cc3)c3ccccc3)c(O)[nH]c2c1	1.75	1.1	0.16	-0.3	5.63	0.65	3.52	1.35	-0.33	2.8	-0.26	0.78	0.32	0.72	1.01	13.4	0.15	2.16	0.91	0.63
Cc1cc(Nc2ncnc3ccc(-c4ccc(CNCCS(C)(=O)=O)o4)cc23)ccc1Oc1ccn2ncnc2c1 [HER2-Inhibitor-1]	1.34	2.06	3.1	0.55	2.31	1.18	3.89	0.83	0.03	1.36	2.52	0.97	1.31	1.08	0.71	0.3	0.98	2.32	2.21	1.79
C=CC(=O)Nc1cc(Nc2nccc(-c3cn(C)c4ccccc34)n2)c(OC)cc1N(C)CCN(C)C [Osimertinib (AZD9291)]	0.41	0.94	0.45	-0.53	0.01	0.34	0.02	-0.33	0.43	0.11	-0.15	1.07	1.16	0.43	0.42	0.32	0.03	3.79	3.74	-0.32
COc1ccccc1-c1cc(Nc2cccc(CS(N)(=O)=O)c2)ncn1	0.57	1.83	-0.11	0.56	1.07	1.02	-0.27	0.79	0.36	0.9	2.72	0.45	1.21	0.28	0.81	0.41	0.75	1.15	1.66	1.02
COc1cc(N2CCN(C)CC2)ccc1Nc1nccc(-c2cn(C)c3cnccc23)n1	1.86	0.45	1.77	0.56	0.92	1.48	-0.38	1.57	0.19	1.15	1.48	2	1.01	0.34	0.37	0.31	0.46	3.48	5.04	0.61
Cc1[nH]c(/C=C2\C(=O)Nc3ccc(S(=O)(=O)Cc4c(Cl)cccc4Cl)cc32)c(C)c1C(=O)N1CCC[C@@H]1CN1CCCC1	1.92	1.5	0.36	0.4	0.57	0.17	3.39	0.38	-0.1	0.18	1.04	1.52	0.53	0.78	0.73	0.57	0.8	3.7	7.86	0.39
Cc1cc(Nc2cc(N3CCN(C)CC3)nc(Sc3ccc(NC(=O)C4CC4)cc3)n2)n[nH]1 [Tozasertib (VX-680, MK-0457)]	6.12	6.08	2.83	0.07	1.86	1.49	10.2	3.05	0.88	1.66	1.29	3.67	1.21	0.58	1.87	2.62	0.91	2.4	7.67	0.93
COc1cc2ncnc(Sc3nnc(C)s3)c2cc1OC	1.2	0.37	0.57	-0.34	0.11	0.06	-0.24	2.02	0.02	0.91	0.73	0.26	0.74	-0.21	0.41	-0.08	-0.06	0.96	2.55	-0.07
CCCCNc1ncc(-c2ccc(CN3CCOCC3)cn2)c(NC2CCC(O)CC2)n1 (stereo not given)	3.51	2.08	0.31	-0.02	1.13	1.41	0.62	1.38	0.2	2.9	-0.33	8.95	0	-0.12	1.86	5.72	0.1	1.9	5.78	0.44
CNS(=O)(=O)C[C@H]1CC[C@H](N(C)c2[nH]cnc3nccc2-3)CC1 [Oclacitinib]	0.92	1.16	0.3	0.42	2.09	0.79	1.81	2.77	0.26	1.43	1.69	4.38	1.12	2.6	2.18	1.16	0.11	2.49	4.19	1.21
CC[C@H](CO)Nc1nc(NCc2ccccc2)c2ncn(C(C)C)c2n1 [Roscovitine (Seliciclib,CYC202)]	1.5	0	0.05	0.22	0.12	0.12	0.5	0.22	0.03	0.24	0.43	0.99	0.89	0.16	-0.54	0.28	0.93	0.8	0.04	0.31
CC1(COc2ccc3c(c2)ncn3-c2ccc3cccc(N4CCC(N)CC4)c3n2)COC1	1.38	7.03	1.43	-0.87	1.96	3.78	2.31	0.25	0.13	11.9	1.84	0.86	0.41	0.93	3.44	7.9	0.2	3.47	11.5	0.58
Cc1cc(C)c(/C=C2\C(=O)Nc3ccccc32)[nH]1 [Semaxanib (SU5416)]	2.4	1.81	0.7	-0.49	0.24	1.45	0.58	1.2	0.58	1.59	1.1	6.76	1.12	0.7	2.32	2.72	1.03	3.63	3.06	1.09
CC(C)n1nc(-c2cc3cc(O)ccc3[nH]2)c2c(N)ncnc21 [Torkinib (PP242)]	0.97	0.22	0.64	0.08	0.52	0.37	-0.17	0.78	0.2	0.85	0.56	1.53	1.1	3.14	1.04	0.66	0.64	0.63	0.74	0.57
O=C1Cc2c([nH]c3ccc(Br)cc23)-c2ccccc2N1 [Kenpaullone]	1.3	3.93	3.23	1.78	7.46	1.74	2.16	3.44	0.72	5.21	0.8	2.91	0.89	3.38	1.58	5.88	1.24	1.62	2.5	2.97
CNC(=O)c1ccccc1Sc1ccc2c(/C=C/c3ccccn3)n[nH]c2c1 [Axitinib]	2	0.59	0.25	-0.18	0.29	0.14	1.08	0.12	0.04	0.17	0.01	1.21	1.17	0.65	-0.05	0.68	0.49	0.53	3.54	-0.24
NC(=O)c1cnc2[nH]ccc2c1N[C@@H]1[C@@H]2CC3C[C@H]1C[C@@](O)(C3)C2	3.91	3.77	1	0.16	5.61	2.38	5.22	4.09	0.18	4.66	0.13	10.2	1.43	3.87	3.53	6.42	0.39	3	6.44	0.82
O=C1Nc2ccccc2/C1=C1/Nc2ccccc2C1=O [Indirubin]	1.5	-0.12	3.43	-0.14	3.18	0.67	-4.22	0.94	0.43	0.55	0.93	1.8	2.12	0.55	0.71	0.76	1.4	1.85	-0.51	0.97
CCCS(=O)(=O)Nc1ccc(F)c(C(=O)c2c[nH]c3ncc(-c4ccc(Cl)cc4)cc23)c1F [Vemurafenib (PLX4032, RG7204)]	3.81	7.84	6.74	1.27	4.3	2.86	11.7	3.18	1.03	11.1	3.36	10.2	0.62	14.8	3.46	3.78	2.03	1.07	4.6	1.48
Cc1ccc(NC(=O)c2cccc(C(C)(C)C#N)c2)cc1Nc1ccc2ncn(C)c(=O)c2c1	0.91	0.97	0.69	0.2	0.47	0.52	0.04	1.13	0.61	0.4	2.69	0.66	1.2	3.69	0.79	0.4	1.74	0.95	1.71	1.2

Reference: the supplement of paper PMC9694430
